# The supplement of paper PMC8728848
# Shown is part of a subset that was picked to be rich in the strongest signals.
# B1: Crocus Lectin (Crocus vernus), Q9FVA1 (protein)
# chain: MAKSLVLSSLLLALLLAAPLASLADNNVLLTGDVLHTDNQLSFESAAFVMQGDCNLVLYNEAGGFQSNTHGRGVGCTLRLNNFGQLEIHSANSNTPVWVSLRNGIPVRGDYAAVLGPDQHVTIYGPAIWSTPAPNRHERGATVSNIPRVRNVLFSSQVMSDNAQLATRDYSLVMRDDCNLALTKGSKTNIVWESGTSGRGQHCFMRLGHTGLIEISDDRLNTVWRSNTVGQEGDYVLILQINGQAVVYGPAVWSTASPARGGASAAL
# Tests used:
# Experiment in all cases: glycan array binding signal (z-score within array); higher = stronger binding
# Details in all cases: glycan notation: IUPAC condensed, linker removed
# [1] = biological target: Fuc(a1-2)Gal(b1-3)GalNAc(b1-3)Gal(a1-4)Gal(b1-4)Glc
# Summary of the method: (§1)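 Glycan array data were curated from 3228 arrays in the Consortium for Functional Glycomics database and kept only where the protein sequence was available. Glycan names were converted to IUPAC-condensed notation, and columns mapping to the same glycan were averaged. The binding signal is a within-array Z-score, averaged across arrays of the same protein sequence at different concentrations or buffers and across linkers. Negative Z-scores can be read as non-binding.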
# [2] = biological target: Fuc(a1-2)Gal(b1-4)GlcNAc(b1-3)Gal(b1-4)GlcNAc(b1-3)Gal(b1-4)GlcNAc
# Summary of the method: as §1
# [3] = biological target: Fuc(a1-2)[GalNAc(a1-3)]Gal(b1-4)[Fuc(a1-3)]GlcNAc
# Summary of the method: as §1
# [4] = biological target: Fuc(a1-3)[Gal3S(b1-4)]GlcNAc
# Summary of the method: as §1
# [5] = biological target: Fuc(b1-3)GlcNAc
# Summary of the method: as §1
# [6] = biological target: Gal(a1-3)Gal
# Summary of the method: as §1
# [7] = biological target: Gal(b1-3)Gal
# Summary of the method: as §1
# [8] = biological target: Gal(b1-4)GalNAc(a1-3)[Fuc(a1-2)]Gal(b1-4)GlcNAc
# Summary of the method: as §1
# [9] = biological target: Gal(b1-4)Glc
# Summary of the method: as §1
# [10] = biological target: Gal(b1-4)Glc6S
# Summary of the method: as §1
# [11] = biological target: GlcA(b1-3)Gal
# Summary of the method: as §1
# [12] = biological target: GlcNAc(a1-6)Gal(b1-4)GlcNAc
# Summary of the method: as §1
# [13] = biological target: GlcNAc(b1-4)GlcNAc(b1-4)GlcNAc
# Summary of the method: as §1
# [14] = biological target: GlcNAc(b1-4)[GlcNAc(b1-6)]GalNAc
# Summary of the method: as §1
# [15] = biological target: GlcNAc(b1-6)GalNAc
# Summary of the method: as §1
# [16] = biological target: Man(a1-2)Man(a1-3)[Man(a1-3)[Man(a1-6)]Man(a1-6)]Man(b1-4)GlcNAc(b1-4)GlcNAc
# Summary of the method: as §1
# [17] = biological target: Man(a1-3)[Man(a1-6)]Man
# Summary of the method: as §1
# [18] = biological target: Man(a1-3)[Man(a1-6)]Man(a1-6)[Man(a1-3)]Man(b1-4)GlcNAc(b1-4)GlcNAc
# Summary of the method: as §1
# [19] = biological target: Man(a1-3)[Man(a1-6)]Man(b1-4)GlcNAc(b1-4)GlcNAc
# Summary of the method: as §1
# [20] = biological target: Neu5Ac(a2-3)Gal(b1-3)[Neu5Ac(a2-3)Gal(b1-4)]GlcNAc
# Summary of the method: as §1
# [21] = biological target: Neu5Ac(a2-3)Gal(b1-4)[Fuc(a1-3)]GlcNAc6S
# Summary of the method: as §1
binder,measurement,setting,value
B1,glycan array binding signal (z-score),[1],-0.162
same,glycan array binding signal (z-score),[2],-0.146
same,glycan array binding signal (z-score),[3],-0.159
same,glycan array binding signal (z-score),[4],-0.187
same,glycan array binding signal (z-score),[5],-0.163
same,glycan array binding signal (z-score),[6],-0.177
same,glycan array binding signal (z-score),[7],-0.192
same,glycan array binding signal (z-score),[8],-0.195
same,glycan array binding signal (z-score),[9],-0.152
same,glycan array binding signal (z-score),[10],-0.165
same,glycan array binding signal (z-score),[11],-0.179
same,glycan array binding signal (z-score),[12],-0.196
same,glycan array binding signal (z-score),[13],-0.156
same,glycan array binding signal (z-score),[14],-0.187
same,glycan array binding signal (z-score),[15],-0.175
same,glycan array binding signal (z-score),[16],3.76
same,glycan array binding signal (z-score),[17],7.87
same,glycan array binding signal (z-score),[18],7.04
same,glycan array binding signal (z-score),[19],6.62
same,glycan array binding signal (z-score),[20],-0.169
same,glycan array binding signal (z-score),[21],-0.195
